The text below walks through data of article PMC7862700, “An all-to-all approach to the identification of sequence-specific readers for epigenetic DNA modifications on cytosine”.

Holding throughout (experiment): DAPPL (digital affinity profiling via proximity ligation, sequencing); 10 mM Tris-HCl pH 7.5, 50 mM NaCl, 1 mM DTT, 4% glycerol, room temperature, 30 min; GST-TFs on glutathione beads, 16-mer random dsDNA library, 0.1% formaldehyde crosslink after washing; high values mean tight binding
Assay [1] deals with T1, FLI1 (Homo sapiens, UniProt Q01543 1-452).
T1 sequence: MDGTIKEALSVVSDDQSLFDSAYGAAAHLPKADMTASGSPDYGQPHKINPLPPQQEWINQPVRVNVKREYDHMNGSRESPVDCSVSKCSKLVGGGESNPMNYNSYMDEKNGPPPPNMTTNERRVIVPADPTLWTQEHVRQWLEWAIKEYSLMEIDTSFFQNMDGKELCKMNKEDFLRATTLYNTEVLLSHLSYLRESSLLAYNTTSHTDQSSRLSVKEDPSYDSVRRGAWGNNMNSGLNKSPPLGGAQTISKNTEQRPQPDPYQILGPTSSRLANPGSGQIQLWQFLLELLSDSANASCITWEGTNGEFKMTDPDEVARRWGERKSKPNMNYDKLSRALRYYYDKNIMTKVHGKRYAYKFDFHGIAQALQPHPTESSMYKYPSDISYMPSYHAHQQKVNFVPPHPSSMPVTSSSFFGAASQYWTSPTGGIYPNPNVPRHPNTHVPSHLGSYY
Particulars: protein: recombinant; tags: N-terminal GST; dsDNA, one strand shown. In short, it runs like this:
(§1)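 Pools were built from human transcription factors expressed in yeast as GST fusions, captured on glutathione beads and DNA-barcoded, along with a tag-only sample. Incubation with 200 nmole of a 16-mer random double-stranded DNA library lasted 30 min at room temperature in Tris/NaCl/DTT/glycerol buffer, and was followed by washing, 0.1% formaldehyde crosslinking, proximity ligation, PCR amplification and Illumina NextSeq500 sequencing. Binding signal is the quotient of each hexamer's read frequency for a factor and its frequency for the tag-only sample.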

The target in assay [2] is T2, ELK1 (Homo sapiens, UniProt P19419 1-428).
T2 sequence: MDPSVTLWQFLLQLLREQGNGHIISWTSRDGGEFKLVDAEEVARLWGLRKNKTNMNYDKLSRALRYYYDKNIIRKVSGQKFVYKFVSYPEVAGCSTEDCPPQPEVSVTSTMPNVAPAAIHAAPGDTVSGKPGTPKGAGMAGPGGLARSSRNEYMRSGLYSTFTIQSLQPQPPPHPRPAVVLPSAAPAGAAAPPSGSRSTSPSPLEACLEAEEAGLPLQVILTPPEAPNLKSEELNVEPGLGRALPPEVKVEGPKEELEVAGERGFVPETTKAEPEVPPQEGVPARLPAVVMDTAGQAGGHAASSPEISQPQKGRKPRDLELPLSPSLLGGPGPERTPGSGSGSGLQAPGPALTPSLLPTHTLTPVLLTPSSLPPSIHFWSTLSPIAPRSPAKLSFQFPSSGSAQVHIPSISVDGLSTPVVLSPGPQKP
The conditions noted are these: protein: recombinant; tags: N-terminal GST; dsDNA, one strand shown. The method in brief:
as §1

Assay [3] deals with T3, GABPA (Homo sapiens, UniProt Q06546 1-454).
T3 sequence: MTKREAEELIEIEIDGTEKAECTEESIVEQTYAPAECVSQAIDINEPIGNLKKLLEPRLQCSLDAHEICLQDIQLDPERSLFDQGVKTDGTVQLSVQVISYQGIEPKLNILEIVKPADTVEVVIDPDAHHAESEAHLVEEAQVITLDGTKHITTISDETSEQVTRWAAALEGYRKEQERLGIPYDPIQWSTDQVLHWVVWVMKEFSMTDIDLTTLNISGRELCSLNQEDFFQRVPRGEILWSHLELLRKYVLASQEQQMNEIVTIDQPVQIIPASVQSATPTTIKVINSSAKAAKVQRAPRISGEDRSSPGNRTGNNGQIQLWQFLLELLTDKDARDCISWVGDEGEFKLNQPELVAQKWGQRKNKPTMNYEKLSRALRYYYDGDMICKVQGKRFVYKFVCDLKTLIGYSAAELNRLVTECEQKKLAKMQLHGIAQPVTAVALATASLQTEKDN
Particulars: protein: recombinant; tags: N-terminal GST; dsDNA, one strand shown. The method in brief:
as §1

Assay [4] deals with T4, ERG (Homo sapiens, UniProt P11308 1-479).
T4 sequence: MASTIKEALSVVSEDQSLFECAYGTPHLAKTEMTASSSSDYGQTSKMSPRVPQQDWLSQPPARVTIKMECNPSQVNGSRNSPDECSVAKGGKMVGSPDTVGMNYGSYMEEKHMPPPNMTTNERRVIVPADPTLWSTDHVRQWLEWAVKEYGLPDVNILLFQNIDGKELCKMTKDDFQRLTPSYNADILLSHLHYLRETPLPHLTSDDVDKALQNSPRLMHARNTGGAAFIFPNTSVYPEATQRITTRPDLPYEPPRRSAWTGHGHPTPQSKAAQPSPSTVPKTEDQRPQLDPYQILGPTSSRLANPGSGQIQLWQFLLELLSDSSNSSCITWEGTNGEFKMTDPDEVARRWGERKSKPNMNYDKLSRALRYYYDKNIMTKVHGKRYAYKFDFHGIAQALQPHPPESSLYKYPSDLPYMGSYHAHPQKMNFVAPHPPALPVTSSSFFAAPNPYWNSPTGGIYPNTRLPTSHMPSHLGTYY
The conditions noted are these: protein: recombinant; tags: N-terminal GST; dsDNA, one strand shown. The method in brief:
as §1

In assay [5] the target is ELF1 (Homo sapiens, UniProt P32519 1-619). The conditions noted are these: protein: recombinant; tags: N-terminal GST; dsDNA, one strand shown. In short, it runs like this:
as §1

Assay [6] addresses T5, EHF (Homo sapiens, UniProt Q9NZC4 1-300).
T5 sequence: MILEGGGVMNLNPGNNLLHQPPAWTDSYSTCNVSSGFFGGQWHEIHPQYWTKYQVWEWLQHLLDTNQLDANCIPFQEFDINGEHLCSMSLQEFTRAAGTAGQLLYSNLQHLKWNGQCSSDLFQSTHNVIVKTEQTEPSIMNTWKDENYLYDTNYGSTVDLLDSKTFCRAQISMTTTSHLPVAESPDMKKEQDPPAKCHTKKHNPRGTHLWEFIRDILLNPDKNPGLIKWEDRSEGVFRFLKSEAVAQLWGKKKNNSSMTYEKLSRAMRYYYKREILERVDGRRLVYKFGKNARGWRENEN
The conditions noted are these: protein: recombinant; tags: N-terminal GST; dsDNA, one strand shown. In short, it runs like this:
as §1

For assay [7], the target named is SPI1 (Homo sapiens, UniProt P17947 1-270). The conditions noted are these: protein: recombinant; tags: N-terminal GST; dsDNA, one strand shown. In short, it runs like this:
as §1

Assay [8] has as its target SPIB (Homo sapiens, UniProt Q01892 1-262). The conditions noted are these: protein: recombinant; tags: N-terminal GST; dsDNA, one strand shown. The method in brief: as §1
Assay [9] concerns the target T6, ELK3 (Homo sapiens, UniProt P41970 1-407).
T6 sequence: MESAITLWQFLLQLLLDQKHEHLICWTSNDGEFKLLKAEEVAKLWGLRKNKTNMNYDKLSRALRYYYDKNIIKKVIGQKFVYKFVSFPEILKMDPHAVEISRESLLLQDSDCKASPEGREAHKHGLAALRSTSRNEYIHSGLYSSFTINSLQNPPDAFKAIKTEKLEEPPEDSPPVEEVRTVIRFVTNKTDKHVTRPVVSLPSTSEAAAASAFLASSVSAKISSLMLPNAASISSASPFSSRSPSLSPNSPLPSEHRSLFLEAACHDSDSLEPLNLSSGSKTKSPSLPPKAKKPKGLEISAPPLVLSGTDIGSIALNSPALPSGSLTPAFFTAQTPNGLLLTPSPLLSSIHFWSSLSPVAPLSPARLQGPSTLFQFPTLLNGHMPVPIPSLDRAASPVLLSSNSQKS
Particulars: protein: recombinant; tags: N-terminal GST; dsDNA, one strand shown. In short, it runs like this:
as §1

For assay [10], the target named is T7, FEV (Homo sapiens, UniProt Q99581 1-238).
T7 sequence: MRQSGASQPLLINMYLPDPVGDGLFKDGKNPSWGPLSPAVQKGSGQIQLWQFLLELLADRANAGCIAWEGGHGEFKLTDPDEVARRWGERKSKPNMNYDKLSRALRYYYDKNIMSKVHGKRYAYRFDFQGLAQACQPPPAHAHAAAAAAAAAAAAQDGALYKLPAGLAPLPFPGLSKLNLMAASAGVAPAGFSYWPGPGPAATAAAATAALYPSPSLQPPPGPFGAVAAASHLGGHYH
The conditions noted are these: protein: recombinant; tags: N-terminal GST; dsDNA, one strand shown. In short, it runs like this:
as §1

The target in assay [11] is ETV5 (Homo sapiens, UniProt P41161 1-510). The conditions noted are these: protein: recombinant; tags: N-terminal GST; dsDNA, one strand shown. The method in brief: as §1
Assay [12] concerns the target HSF1 (Homo sapiens, UniProt Q00613 1-529). The conditions noted are these: protein: recombinant; tags: N-terminal GST; chain copies: 3; dsDNA, one strand shown. The method in brief: as §1
Assay [13] deals with T8, SPIC (Homo sapiens, UniProt Q8N5J4 1-248).
T8 sequence: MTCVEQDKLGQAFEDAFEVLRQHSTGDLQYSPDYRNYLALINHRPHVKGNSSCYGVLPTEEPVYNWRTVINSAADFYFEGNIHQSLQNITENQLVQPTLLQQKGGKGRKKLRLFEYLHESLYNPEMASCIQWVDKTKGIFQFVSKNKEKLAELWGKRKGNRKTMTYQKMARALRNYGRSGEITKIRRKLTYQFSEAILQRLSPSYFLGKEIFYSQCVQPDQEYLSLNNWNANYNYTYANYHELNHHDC
The conditions noted are these: protein: recombinant; tags: N-terminal GST; dsDNA, one strand shown. In short, it runs like this: as §1

For assay [14], the target named is ELF4 (Homo sapiens, UniProt Q99607 1-663). Particulars: protein: recombinant; tags: N-terminal GST; dsDNA, one strand shown. The method in brief: as §1
Assay [15] deals with T9, ELK4 (Homo sapiens, UniProt P28324-2 1-405).
T9 sequence: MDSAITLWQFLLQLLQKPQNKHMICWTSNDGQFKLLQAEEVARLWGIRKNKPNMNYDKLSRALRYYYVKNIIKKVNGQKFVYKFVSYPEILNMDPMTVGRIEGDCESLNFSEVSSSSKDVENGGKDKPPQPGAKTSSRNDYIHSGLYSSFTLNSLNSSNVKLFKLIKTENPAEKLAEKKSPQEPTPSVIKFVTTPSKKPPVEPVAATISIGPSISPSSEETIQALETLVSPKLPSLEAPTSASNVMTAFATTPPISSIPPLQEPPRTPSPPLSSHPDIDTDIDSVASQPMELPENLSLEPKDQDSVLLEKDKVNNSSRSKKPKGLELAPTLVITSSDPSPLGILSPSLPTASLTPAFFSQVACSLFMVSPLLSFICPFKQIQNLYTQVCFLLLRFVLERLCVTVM
The conditions noted are these: protein: recombinant; tags: N-terminal GST; dsDNA, one strand shown. In short, it runs like this:
as §1

Assay [16] has as its target T10, ETV2 (Homo sapiens, UniProt O00321 1-342).
T10 sequence: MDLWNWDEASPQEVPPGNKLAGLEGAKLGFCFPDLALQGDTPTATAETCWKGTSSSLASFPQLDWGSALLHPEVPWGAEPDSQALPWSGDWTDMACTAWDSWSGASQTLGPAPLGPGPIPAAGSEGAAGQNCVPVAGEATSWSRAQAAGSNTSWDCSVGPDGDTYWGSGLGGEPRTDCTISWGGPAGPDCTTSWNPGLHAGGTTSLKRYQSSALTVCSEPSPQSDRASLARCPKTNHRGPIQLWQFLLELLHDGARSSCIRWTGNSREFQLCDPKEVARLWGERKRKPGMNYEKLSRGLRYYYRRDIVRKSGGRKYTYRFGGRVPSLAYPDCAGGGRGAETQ
Particulars: protein: recombinant; tags: N-terminal GST; dsDNA, one strand shown. The method in brief: as §1

For assay [17], the target named is T11, ELF3 (Homo sapiens, UniProt P78545 1-371).
T11 sequence: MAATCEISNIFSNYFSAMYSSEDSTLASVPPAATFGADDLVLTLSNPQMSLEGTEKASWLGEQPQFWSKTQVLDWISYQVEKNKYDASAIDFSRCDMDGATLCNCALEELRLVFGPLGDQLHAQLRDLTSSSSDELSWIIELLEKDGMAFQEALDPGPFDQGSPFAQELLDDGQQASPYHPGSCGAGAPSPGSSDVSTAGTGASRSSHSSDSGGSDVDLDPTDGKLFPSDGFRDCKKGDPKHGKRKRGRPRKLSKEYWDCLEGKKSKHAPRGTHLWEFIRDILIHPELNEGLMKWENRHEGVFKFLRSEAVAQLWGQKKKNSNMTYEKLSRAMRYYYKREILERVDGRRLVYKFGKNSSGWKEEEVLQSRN
Particulars: protein: recombinant; tags: N-terminal GST; dsDNA, one strand shown. The method in brief:
as §1

In assay [18] the target is CRX (Homo sapiens, UniProt O43186 1-299). The conditions noted are these: protein: recombinant; tags: N-terminal GST; dsDNA, one strand shown. In short, it runs like this:
as §1

Assay [19] has as its target ETV1 (Homo sapiens, UniProt P50549 1-477). The conditions noted are these: protein: recombinant; tags: N-terminal GST; dsDNA, one strand shown. The method in brief:
as §1

SPIB, sequence (Q01892 whole entry): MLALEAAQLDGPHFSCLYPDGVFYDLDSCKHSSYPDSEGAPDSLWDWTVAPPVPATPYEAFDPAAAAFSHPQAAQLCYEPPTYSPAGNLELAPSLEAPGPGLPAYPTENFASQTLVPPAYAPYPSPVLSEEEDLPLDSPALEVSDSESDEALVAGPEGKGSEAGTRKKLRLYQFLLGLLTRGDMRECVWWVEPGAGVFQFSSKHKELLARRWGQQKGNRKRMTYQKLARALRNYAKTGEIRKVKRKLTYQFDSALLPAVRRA
HSF1, sequence (Q00613 whole entry): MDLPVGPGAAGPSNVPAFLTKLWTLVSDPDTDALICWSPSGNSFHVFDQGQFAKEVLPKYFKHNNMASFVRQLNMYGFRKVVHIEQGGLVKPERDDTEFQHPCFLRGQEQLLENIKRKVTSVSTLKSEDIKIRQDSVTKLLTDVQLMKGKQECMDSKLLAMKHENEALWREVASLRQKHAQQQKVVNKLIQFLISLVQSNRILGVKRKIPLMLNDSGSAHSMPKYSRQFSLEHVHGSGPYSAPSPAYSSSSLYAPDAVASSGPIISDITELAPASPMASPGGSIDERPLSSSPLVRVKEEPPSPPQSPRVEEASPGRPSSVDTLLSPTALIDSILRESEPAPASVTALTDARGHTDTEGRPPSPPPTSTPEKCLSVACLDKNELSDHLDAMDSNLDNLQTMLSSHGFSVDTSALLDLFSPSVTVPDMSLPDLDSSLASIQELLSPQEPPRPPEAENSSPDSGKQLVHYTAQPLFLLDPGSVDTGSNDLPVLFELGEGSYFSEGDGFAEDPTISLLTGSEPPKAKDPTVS
CRX, sequence (O43186 whole entry): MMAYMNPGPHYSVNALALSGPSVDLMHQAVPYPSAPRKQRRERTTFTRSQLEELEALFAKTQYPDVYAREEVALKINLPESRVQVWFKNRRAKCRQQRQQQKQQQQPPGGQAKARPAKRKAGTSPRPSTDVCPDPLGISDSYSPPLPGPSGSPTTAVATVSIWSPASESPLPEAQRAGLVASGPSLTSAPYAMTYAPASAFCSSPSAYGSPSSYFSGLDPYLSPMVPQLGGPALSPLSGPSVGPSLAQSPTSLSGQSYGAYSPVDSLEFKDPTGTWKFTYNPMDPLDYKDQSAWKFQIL
ELF4, sequence (Q99607 whole entry): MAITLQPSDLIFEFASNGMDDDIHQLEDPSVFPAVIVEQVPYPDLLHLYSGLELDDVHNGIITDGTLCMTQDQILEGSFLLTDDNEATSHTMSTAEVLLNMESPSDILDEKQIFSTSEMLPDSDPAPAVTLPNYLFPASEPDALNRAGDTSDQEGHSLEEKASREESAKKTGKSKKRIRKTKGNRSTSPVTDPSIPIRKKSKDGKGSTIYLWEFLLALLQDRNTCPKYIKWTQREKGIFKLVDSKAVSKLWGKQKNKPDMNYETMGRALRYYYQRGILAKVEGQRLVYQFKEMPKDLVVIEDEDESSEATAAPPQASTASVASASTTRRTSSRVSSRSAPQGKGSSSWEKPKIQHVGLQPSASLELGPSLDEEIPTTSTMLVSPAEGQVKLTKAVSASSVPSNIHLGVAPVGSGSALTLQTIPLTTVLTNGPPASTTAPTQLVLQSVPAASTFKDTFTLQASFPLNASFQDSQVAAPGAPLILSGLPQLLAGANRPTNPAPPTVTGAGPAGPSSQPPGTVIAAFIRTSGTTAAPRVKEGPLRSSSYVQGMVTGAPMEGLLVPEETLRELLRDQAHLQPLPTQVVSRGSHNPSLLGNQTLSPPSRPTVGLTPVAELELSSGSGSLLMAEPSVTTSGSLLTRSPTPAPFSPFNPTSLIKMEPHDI
ELF1, sequence (P32519 whole entry): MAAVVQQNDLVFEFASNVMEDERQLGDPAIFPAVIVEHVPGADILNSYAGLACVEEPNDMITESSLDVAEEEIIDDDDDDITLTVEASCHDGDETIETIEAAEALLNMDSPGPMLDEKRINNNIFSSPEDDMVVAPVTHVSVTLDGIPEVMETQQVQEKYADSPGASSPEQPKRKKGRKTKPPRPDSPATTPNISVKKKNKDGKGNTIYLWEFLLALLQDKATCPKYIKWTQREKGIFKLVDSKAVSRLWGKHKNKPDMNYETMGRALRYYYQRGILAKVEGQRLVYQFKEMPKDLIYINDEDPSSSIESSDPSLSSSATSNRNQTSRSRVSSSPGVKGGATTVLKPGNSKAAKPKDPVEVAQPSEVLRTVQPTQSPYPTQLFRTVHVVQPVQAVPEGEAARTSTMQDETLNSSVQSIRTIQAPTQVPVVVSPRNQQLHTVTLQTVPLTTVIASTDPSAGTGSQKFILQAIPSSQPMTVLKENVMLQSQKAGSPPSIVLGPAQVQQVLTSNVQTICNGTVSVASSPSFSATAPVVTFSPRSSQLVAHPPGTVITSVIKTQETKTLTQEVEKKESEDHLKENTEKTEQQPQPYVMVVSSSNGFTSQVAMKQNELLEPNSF
ETV1, sequence (P50549 whole entry): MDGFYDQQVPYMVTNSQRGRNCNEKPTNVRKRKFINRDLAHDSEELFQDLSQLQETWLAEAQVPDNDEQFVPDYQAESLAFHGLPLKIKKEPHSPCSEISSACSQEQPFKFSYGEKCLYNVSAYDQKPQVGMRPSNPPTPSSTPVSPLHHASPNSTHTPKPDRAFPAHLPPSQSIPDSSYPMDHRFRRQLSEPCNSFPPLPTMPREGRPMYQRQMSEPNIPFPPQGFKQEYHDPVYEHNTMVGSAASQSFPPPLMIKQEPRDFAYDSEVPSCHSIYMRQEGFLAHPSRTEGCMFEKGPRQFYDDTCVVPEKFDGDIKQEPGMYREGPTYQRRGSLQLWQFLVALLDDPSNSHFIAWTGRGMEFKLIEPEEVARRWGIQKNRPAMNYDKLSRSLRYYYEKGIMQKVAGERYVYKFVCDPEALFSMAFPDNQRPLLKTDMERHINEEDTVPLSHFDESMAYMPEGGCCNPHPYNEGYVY
ETV5, sequence (P41161 whole entry): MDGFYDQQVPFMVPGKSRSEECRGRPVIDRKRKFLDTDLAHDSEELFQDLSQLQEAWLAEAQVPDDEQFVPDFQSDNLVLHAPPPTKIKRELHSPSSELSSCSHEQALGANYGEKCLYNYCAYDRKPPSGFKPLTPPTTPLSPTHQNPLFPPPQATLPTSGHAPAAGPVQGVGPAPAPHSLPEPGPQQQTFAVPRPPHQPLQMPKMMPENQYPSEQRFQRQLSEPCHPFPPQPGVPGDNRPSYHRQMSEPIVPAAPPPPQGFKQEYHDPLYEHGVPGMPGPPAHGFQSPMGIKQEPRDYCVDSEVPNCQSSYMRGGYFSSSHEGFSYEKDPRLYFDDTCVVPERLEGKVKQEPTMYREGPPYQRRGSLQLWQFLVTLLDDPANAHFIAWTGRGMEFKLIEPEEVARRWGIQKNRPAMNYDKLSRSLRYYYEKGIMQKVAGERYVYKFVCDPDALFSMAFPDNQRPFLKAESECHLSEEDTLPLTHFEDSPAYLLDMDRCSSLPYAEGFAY

With CGACTT, the binding signal in [1] was 1.84 fold enrichment (6-mer frequency, TF over GST control); in assay [2] it was 1.85 fold enrichment (6-mer frequency, TF over GST control); in assay [3], 1.58 fold enrichment (6-mer frequency, TF over GST control); in [4], 1.84 fold enrichment (6-mer frequency, TF over GST control); in [5] it was 1.69 fold enrichment (6-mer frequency, TF over GST control); in [6], 1.8 fold enrichment (6-mer frequency, TF over GST control). In addition, the binding signal in assay [7] is 1.9 fold enrichment (6-mer frequency, TF over GST control); in [8] it was 1.79 fold enrichment (6-mer frequency, TF over GST control); in [9] it was 1.94 fold enrichment (6-mer frequency, TF over GST control); in assay [10] it was 2 fold enrichment (6-mer frequency, TF over GST control); in [11], 1.65 fold enrichment (6-mer frequency, TF over GST control); in assay [12], 1.57 fold enrichment (6-mer frequency, TF over GST control). The binding signal in assay [13] is 1.65 fold enrichment (6-mer frequency, TF over GST control); in assay [14] it was 1.69 fold enrichment (6-mer frequency, TF over GST control); in assay [15], 1.97 fold enrichment (6-mer frequency, TF over GST control); in assay [16], 1.72 fold enrichment (6-mer frequency, TF over GST control); in assay [17], 1.7 fold enrichment (6-mer frequency, TF over GST control); in assay [18], 1.74 fold enrichment (6-mer frequency, TF over GST control). In assay [19], the binding signal is 1.72 fold enrichment (6-mer frequency, TF over GST control).
